Reference: PubChem BioAssay AID686954 (Sanford-Burnham Center for Chemical Genomics, 2013)
Out of some 30,000 compounds screened, about 240 (0.8%) were called active. Many of the other results were omitted from the sample, so actives are more common in it than they were. A number with no mark means an inactive call.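 Rule for the calls: active = at 10 µM dose, at least 30% inhibition, measured as corrected fluorescence normalized to stimulator and neutral control wells; inactive = the rest.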 Peptide text beside a SMILES is read from it. * marks the point of attachment. Bz = O=C(c1ccccc1)*

What follows are compounds tested against Protein artemis (Homo sapiens) (UniProt Q96SD1) (assay: blockers of Artemis DNA hairpin overhang cleavage – biochemical, fluorescence intensity, FAM/BHQ-1 hairpin substrate, primary screen (AID 686954)). Conditions: recombinant Artemis, quenched FAM hairpin cleavage fluorescence; at 10 µM; active compounds read high.
Protein artemis (Homo sapiens), sequence (Q96SD1 whole entry, looked up): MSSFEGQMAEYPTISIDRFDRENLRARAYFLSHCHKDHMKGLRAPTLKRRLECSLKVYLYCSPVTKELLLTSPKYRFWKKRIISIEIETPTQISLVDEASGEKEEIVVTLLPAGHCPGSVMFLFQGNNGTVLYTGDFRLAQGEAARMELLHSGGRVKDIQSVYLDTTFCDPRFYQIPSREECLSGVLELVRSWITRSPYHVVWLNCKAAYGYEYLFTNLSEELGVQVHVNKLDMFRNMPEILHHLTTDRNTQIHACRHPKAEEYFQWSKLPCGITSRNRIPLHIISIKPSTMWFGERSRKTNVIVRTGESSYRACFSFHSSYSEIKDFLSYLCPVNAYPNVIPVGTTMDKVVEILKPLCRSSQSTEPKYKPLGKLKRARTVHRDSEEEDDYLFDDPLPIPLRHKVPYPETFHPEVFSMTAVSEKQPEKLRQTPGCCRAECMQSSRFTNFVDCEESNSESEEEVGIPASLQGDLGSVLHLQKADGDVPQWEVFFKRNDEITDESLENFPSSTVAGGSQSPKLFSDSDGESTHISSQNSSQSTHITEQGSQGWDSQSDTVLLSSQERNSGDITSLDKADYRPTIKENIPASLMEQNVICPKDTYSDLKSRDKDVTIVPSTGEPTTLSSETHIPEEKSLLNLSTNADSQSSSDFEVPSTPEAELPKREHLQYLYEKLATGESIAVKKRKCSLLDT
`Cc1cc2c(cc1C)N(C(=O)CN1C(=O)c3ccccc3C1=O)C(C)(C)c1ssc(=S)c1-2` was tested, and the inhibition was 2.13%.
Work on `O=C(Cc1ccc(S(=O)(=O)N2CCCC2)s1)NC1CCCCCC1` yielded an inhibition of 0.64%.
For `CCOc1cc(C(=S)N2CCOCC2)ccc1O`, the inhibition was 44.1% (active).
With `CCN(CC)Cc1cc(C(C)=O)ccc1O` the inhibition was -4.35%.
Compound `CCOC(=O)Nc1sc(C(=O)N(C)C)c(C)c1C(=O)OCC` has an inhibition of 7.1%.
`O=C(NC(Cc1ccccc1)C(=O)N1CCCC1C(=O)O)c1ccccc1` (stereo not drawn) (Bz-Phe-Pro-OH; configuration not given here) was tested, and the inhibition was 3.37%.
`CCN1CCN(C(=O)C2(NC(=O)Nc3cccc(F)c3)CCCCC2)CC1` was tested, and the inhibition was -5.76%.
For `Cc1cc(N2C(=O)C(=O)/C(=C(/O)c3ccc(Cl)cc3)C2c2cccc(Br)c2)no1` (centres undefined), the inhibition was 40% (active).
`CCOCC(=O)Nc1cc(OC)c(Cl)cc1OC` showed an inhibition of -5.52%.
`Cc1cccc(NC(=S)Nc2ccc(Br)cc2)c1` was tested, and the inhibition was -9.18%.
`CCN(CC)CCN1C(=O)C(=O)/C(=C(/O)c2ccccc2)C1c1ccccc1F` (centres undefined) showed an inhibition of 3.66%.
`CSC1=N/C(=C\C=C\c2cccs2)C(=O)S1` showed an inhibition of 4.46%.
`Cc1cc(C)n(-c2nc(SCC(=O)N3CCCC3)c3c4c(sc3n2)CCCC4)n1` was tested, and the inhibition was 40.1% (active).
`O=C(Nc1ccc2c(c1)CCC2)c1cccc(S(=O)(=O)N2CCN(c3ccc(F)cc3)CC2)c1` showed an inhibition of 2.72%.
For `CCCC1(C(=O)OCC)NC(c2ccc(N(C)C)cc2)C2C(=O)N(c3ccc4c(c3)OCCO4)C(=O)C21` (centres undefined), the inhibition was -2.24%.
Compound `CC(C)(C)NS(=O)(=O)CC12CCC(CC1=O)C2(C)C` (centres undefined) has an inhibition of -3.02%.
For `CCC1(C)Cc2c(sc3nc(SC)nc(N)c23)CO1` (centres undefined), the inhibition was -3.48%.
With `Cc1cc(C)c2c(-n3cccc3)c(NC(=O)OCc3ccccc3)sc2n1` the inhibition was 0.14%.
For `O=C(/C=C/c1ccccc1)c1ccoc1`, the inhibition was -1.46%.
`O=c1c2ccccc2c(-c2ccc(F)cc2)nn1-c1ccc(C(F)(F)F)cc1` gave an inhibition of 5.92%.
Compound `O=C(c1ccccc1)C(Cn1cncn1)C(Sc1ccccc1)c1ccccc1` (centres undefined) has an inhibition of 7.82%.
With `O=C(NCC1CCCO1)c1ccc2ccccc2n1` (centres undefined) the inhibition was 1.24%.
For `Nc1c(-c2ccc(F)cc2)cnn1C1CCS(=O)(=O)C1` (centres undefined), the inhibition was -12.3%.
`CCC(C)NC(=O)c1cc(Cl)ccc1OC` (centres undefined) was tested, and the inhibition was 1.25%.
Work on `Cc1ccccc1OC(=O)Cn1c(C(F)(F)F)nc2ccccc21` yielded an inhibition of 1.38%.
`COc1ccc(Cc2nnnn2CC(=O)O)cc1` was tested, and the inhibition was 3.92%.
With `COCCNc1nc(-n2nc(C)cc2C)nc2sc3c(c12)CCCC3` the inhibition was 52.7% (active).
In the case of `CSc1ccc(C#N)cc1NC(=O)c1ccc(Cl)cc1`, the inhibition is reported as -3.87%.
`O=C(O)C1CCN1C1CCCCC1` (centres undefined) gave an inhibition of 0.02%.
